Experimental data published in PubChem BioAssay (NCI).
About 83,000 compounds went through this panel and 20% of them were active in at least one assay; those are over-represented in the sample as a whole.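 Each cell line was grown in a 96-well plate and treated with one concentration of compound for 48 hours. Values below 10 were considered active.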 Activity calls are given as the source filed them.

test system: SR leukemia; test: NCI-60 one-dose screen, 48 h (100 = growth as untreated, 0 = no growth, -100 = all killed); details: 10 µM

Structure (SMILES)	growth
OCc1[nH]nc2cc(Nc3ncc4ccc(Br)c(OC5CCC(O)CC5)c4n3)ccc12 (stereo not drawn)	3.06% (active)
COc1cc2c3c(n(CCCNCCO)c(=O)c2cc1OC)-c1nc2c(cc1C3=O)OCO2	1.88% (active)
COc1ccc(CN2[C@H](C(=O)NCCCCCCC(=O)NO)Cc3c([nH]c4ccccc34)[C@H]2C2CC2)cc1	16% (inactive)
COc1ccc(C2N(c3ccc(Br)cc3)N=C(C(C)=O)N2[C@H]2[C@H](OC(C)=O)O[C@H](COC(C)=O)[C@@H](OC(C)=O)[C@@H]2OC(C)=O)cc1 (stereo partly drawn)	75.9% (inactive)
CN1C(=O)N(C)C2SC(N/N=C/c3cccs3)=NC21 (stereo not drawn)	13.4% (inactive)
Cc1cc(C)nc(/N=C(\N)Nc2ccc(S(=O)(=O)Nc3nc(C)cc(C)n3)cc2)n1	99.8% (inactive)
O=C(Cc1ccc2c(c1)CN(C1CCC(=O)NC1=O)C2=O)NCCc1ccccc1 (stereo not drawn)	53.5% (inactive)
CCNCCCn1c2c(c3cc(OC)c(OC)cc3c1=O)C(=O)c1cc3c(nc1-2)OCO3	-7.45% (active)
O=C(CNc1nc(-c2ccccc2)cs1)Nc1ccc(Cl)cc1[N+](=O)[O-]	7.61% (active)
Cc1ccc2nc(-c3ccc(-c4nnc(SCC(=O)Nc5ccc(Cl)cc5)o4)cc3)[nH]c2c1	21.8% (inactive)
Cc1ccc(C(=O)NNC(=O)CSc2nc3ccccc3c(=O)[nH]2)cc1	73% (inactive)
CN(C)CCNC(=O)OCCCCOc1cc(O)c2c(=O)cc(-c3ccccc3)oc2c1	-28.9% (active)
CCCCSc1nc(Nc2ccc(/C(C)=N/NC(N)=S)cc2)c(C#N)c(-c2ccccc2)n1	61.6% (inactive)
O=c1[nH]c2ccccc2cc1CSc1ccc(Nc2nccc(-c3ccc4c(c3)OCO4)n2)cc1	81.7% (inactive)
COc1cc2oc(-c3cccc(C(=O)Nc4ccc(Cl)cc4)c3)cc(=O)c2c(OCCNC(=O)CNC(=O)OC(C)(C)C)c1OC	37.5% (inactive)
Cc1ccc2nc(-c3ccc(-c4nnc(SCC(=O)Nc5ccc(Br)cc5)o4)cc3)[nH]c2c1	16.1% (inactive)
COc1ccc(CN2[C@@H](C(=O)NCc3ccc(C(=O)NO)cc3)Cc3c([nH]c4ccccc34)[C@@H]2C)cc1	14.5% (inactive)
O=C(CNc1nc(-c2ccccc2)cs1)Nc1cccc(Cl)c1	-15% (active)
NS(=O)(=O)c1ccc(NC(=O)CSc2ccc(-c3ccc(Cl)cc3)nn2)c(Br)c1	66.4% (inactive)
Clc1ccc2c(N/N=C/c3c[nH]c4ccc(Br)cc34)ccnc2c1	-45.6% (active)
Cc1ccc(-c2ccc(SCC(=O)Nc3ccc(S(N)(=O)=O)cc3Br)nn2)cc1	75.3% (inactive)
CC(=O)Nc1ccc(-c2cn(-c3cccc(C(=O)Nc4cccc(OC(F)(F)F)c4)c3)nn2)cn1	97.8% (inactive)
CCOC(=O)N/C(=C1/OCCN1C)[P+](c1ccccc1)(c1ccccc1)c1ccccc1	66.6% (inactive)
O=C(NO)c1ccc(CNc2nc(-c3ccccc3)c3ccccc3n2)cc1	15.7% (inactive)
Cc1cc(C)nc(NS(=O)(=O)c2ccc(N/C(N)=N/c3nccc(-c4cccs4)n3)cc2)n1	92.3% (inactive)
COc1cnc2c(c1)C(=O)c1c-2n(CCCNCCO)c(=O)c2cc(OC)c(OC)cc12	5.85% (active)

test system: RPMI-8226 leukemia; test: as above; details: 10 µM

Structure (SMILES)	growth
Cc1ccc(C(=O)N/C(=C2/OCCN2C)[P+](c2ccccc2)(c2ccccc2)c2ccccc2)cc1	25.6% (inactive)
CN(C)c1ccc(/C=C/c2nc3ccccc3c(=O)n2CC(=O)Nc2ccc(Cl)cc2)cc1	88.1% (inactive)
Cc1ccc(CNC(=O)Cc2ccc3c(c2)CN(C2CCC(=O)NC2=O)C3=O)cc1 (stereo not drawn)	30.3% (inactive)
Cc1ccn2c(C(=O)c3ccccc3)cc(-c3cc(-c4ccc(N(C)C)cc4)c(C#N)c(N)n3)c2c1	82.5% (inactive)
CCOP(=O)(OCC)O[C@H]1CCC(=O)[C@@H]2[C@H]1[C@H]1C[C@@H]3[C@@]4(C)CCCC(C)(C(=O)OC)[C@@H]4CC[C@@]23C=C1C(C)C (stereo partly drawn)	21.9% (inactive)
C#CCNC(=O)CCC(=O)OC[C@]12CC[C@@H](C(=C)C)[C@@H]1C1CC[C@@H]3[C@@]4(C)CCCNC(C)(C)[C@@H]4CC[C@@]3(C)[C@]1(C)CC2 (stereo partly drawn)	-6.58% (active)
C/C(=N\N=C\c1ccc(N(C)C)cc1)c1ccc2c(c1)Nc1ccccc1S2	48.5% (inactive)
O=C(Nc1ccc(Cl)c([N+](=O)[O-])c1)Nc1ccc(Cl)c([N+](=O)[O-])c1	-20.5% (active)
COc1ccc(CN2[C@H](C(=O)NCc3ccc(C(=O)NO)cc3)Cc3c([nH]c4ccccc34)[C@H]2C2CC2)cc1	47.3% (inactive)
O=C(NO)c1ccc(CNC(=O)[C@H]2Cc3c([nH]c4ccccc34)[C@H](c3ccc(Cl)cc3)N2)cc1	16.9% (inactive)
O=C(Cn1nc(-c2ccccc2)ccc1=O)NN1C(=O)c2ccccc2C1=O	95.7% (inactive)
OCc1[nH]nc2cc(Nc3ncc4ccc(Br)c(OC5CCC(O)CC5)c4n3)ccc12 (stereo not drawn)	3.2% (active)
COc1cc2c3c(n(CCCNCCO)c(=O)c2cc1OC)-c1nc2c(cc1C3=O)OCO2	3.98% (active)
COc1ccc(CN2[C@H](C(=O)NCCCCCCC(=O)NO)Cc3c([nH]c4ccccc34)[C@H]2C2CC2)cc1	15.7% (inactive)
COc1ccc(C2N(c3ccc(Br)cc3)N=C(C(C)=O)N2[C@H]2[C@H](OC(C)=O)O[C@H](COC(C)=O)[C@@H](OC(C)=O)[C@@H]2OC(C)=O)cc1 (stereo partly drawn)	41.1% (inactive)
CN1C(=O)N(C)C2SC(N/N=C/c3cccs3)=NC21 (stereo not drawn)	51.9% (inactive)
Cc1cc(C)nc(/N=C(\N)Nc2ccc(S(=O)(=O)Nc3nc(C)cc(C)n3)cc2)n1	98.9% (inactive)
O=C(Cc1ccc2c(c1)CN(C1CCC(=O)NC1=O)C2=O)NCCc1ccccc1 (stereo not drawn)	45.6% (inactive)
CCNCCCn1c2c(c3cc(OC)c(OC)cc3c1=O)C(=O)c1cc3c(nc1-2)OCO3	-34.7% (active)

Structure (SMILES)	growth
O=C(CNc1nc(-c2ccccc2)cs1)Nc1ccc(Cl)cc1[N+](=O)[O-]	1.75% (active)
Cc1ccc2nc(-c3ccc(-c4nnc(SCC(=O)Nc5ccc(Cl)cc5)o4)cc3)[nH]c2c1	43.2% (inactive)
Cc1ccc(C(=O)NNC(=O)CSc2nc3ccccc3c(=O)[nH]2)cc1	105% (inactive)
CN(C)CCNC(=O)OCCCCOc1cc(O)c2c(=O)cc(-c3ccccc3)oc2c1	-9.41% (active)
CCCCSc1nc(Nc2ccc(/C(C)=N/NC(N)=S)cc2)c(C#N)c(-c2ccccc2)n1	47.3% (inactive)
O=c1[nH]c2ccccc2cc1CSc1ccc(Nc2nccc(-c3ccc4c(c3)OCO4)n2)cc1	81.3% (inactive)
COc1cc2oc(-c3cccc(C(=O)Nc4ccc(Cl)cc4)c3)cc(=O)c2c(OCCNC(=O)CNC(=O)OC(C)(C)C)c1OC	29.4% (inactive)
Cc1ccc2nc(-c3ccc(-c4nnc(SCC(=O)Nc5ccc(Br)cc5)o4)cc3)[nH]c2c1	41.3% (inactive)
COc1ccc(CN2[C@@H](C(=O)NCc3ccc(C(=O)NO)cc3)Cc3c([nH]c4ccccc34)[C@@H]2C)cc1	20.1% (inactive)
O=C(CNc1nc(-c2ccccc2)cs1)Nc1cccc(Cl)c1	26% (inactive)
NS(=O)(=O)c1ccc(NC(=O)CSc2ccc(-c3ccc(Cl)cc3)nn2)c(Br)c1	72.5% (inactive)
Clc1ccc2c(N/N=C/c3c[nH]c4ccc(Br)cc34)ccnc2c1	-42.1% (active)
Cc1ccc(-c2ccc(SCC(=O)Nc3ccc(S(N)(=O)=O)cc3Br)nn2)cc1	67.8% (inactive)
CC(=O)Nc1ccc(-c2cn(-c3cccc(C(=O)Nc4cccc(OC(F)(F)F)c4)c3)nn2)cn1	96% (inactive)
CCOC(=O)N/C(=C1/OCCN1C)[P+](c1ccccc1)(c1ccccc1)c1ccccc1	34.2% (inactive)
O=C(NO)c1ccc(CNc2nc(-c3ccccc3)c3ccccc3n2)cc1	11.3% (inactive)
Cc1cc(C)nc(NS(=O)(=O)c2ccc(N/C(N)=N/c3nccc(-c4cccs4)n3)cc2)n1	87% (inactive)
COc1cnc2c(c1)C(=O)c1c-2n(CCCNCCO)c(=O)c2cc(OC)c(OC)cc12	4.21% (active)
